Screening results from PubChem BioAssay.
The list is not random: actives were taken first. Their share in the collection is about 31%.
CYP2C19 inhib – blockers of cytochrome P450 2C19 activity – biochemical, luminescence, ADME assay, primary screen. CYP2C19 Supersomes, luciferin-H EGE luminescence, 30 min. inhibition, % at 5 µM. P33261. 21% of 96,000 active;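 active means CYP2C19 inhibition above a set limit at 5 µM in the primary screen, cut at about 50% in these data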;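 further: plate controls were negative control wells for no effect and 2.5 mM tranylcypromine positive control for full effect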
CYP2C9 activ – human CYP2C9 activators, primary screen, biochemical, luminescence; Cytochrome P450 2C9 (Homo sapiens), P11712; recombinant CYP2C9, luciferin-H conversion; hits give high values; factor 1 = untreated enzyme, 0 = blocked; activation factor at 5 µM; 1.4% of 96,000 active; AID 1024, 2008;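 active means activation factor of 2 or more for CYP2C9 at a 5 µM dose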;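 further: 0 = sulfaphenazole-blocked wells and 1 = vehicle-only wells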
PLAP act – PLAP enzyme activators, biochemical, luminescence, HTS; 1.2% of 96,000 active; Alkaline phosphatase, placental type (Homo sapiens), P05187; activation fold at 20 µM; AID 696, 2007; purified PLAP enzyme, luminescent substrate read-out; hits give high values; in the data active means activation fold above about 2
Target sequence (P05187 whole entry, looked up): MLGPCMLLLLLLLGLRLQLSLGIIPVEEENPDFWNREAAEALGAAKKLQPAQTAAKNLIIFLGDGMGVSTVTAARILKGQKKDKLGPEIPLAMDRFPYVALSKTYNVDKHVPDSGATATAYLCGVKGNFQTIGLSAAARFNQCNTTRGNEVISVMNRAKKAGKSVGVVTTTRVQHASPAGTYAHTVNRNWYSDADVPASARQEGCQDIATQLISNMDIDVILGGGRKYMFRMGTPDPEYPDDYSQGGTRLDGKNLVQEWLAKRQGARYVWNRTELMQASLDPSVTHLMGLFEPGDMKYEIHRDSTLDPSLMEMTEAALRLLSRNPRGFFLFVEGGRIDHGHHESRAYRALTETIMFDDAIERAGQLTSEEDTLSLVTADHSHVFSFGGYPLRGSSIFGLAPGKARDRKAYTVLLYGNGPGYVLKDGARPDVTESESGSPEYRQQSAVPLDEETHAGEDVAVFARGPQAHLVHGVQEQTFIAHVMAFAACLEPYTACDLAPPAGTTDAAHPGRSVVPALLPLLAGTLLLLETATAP
CYP2C9 inh – blockers of cytochrome P450 2C9 activity – biochemical, luminescence, ADME assay, primary screen | P11712 | CYP2C9 Supersomes, luciferin-H conversion | inhibition, % at 5 µM | 20% of 96,000 active | AID 777, 2007;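 active means blocking of liver enzyme CYP2C9 beyond about 50% at 5 µM, limit read from the data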
CYP2C19 act – human CYP2C19 activators, primary screen, biochemical, luminescence. Cytochrome P450 2C19 (Homo sapiens), P33261. activation factor at 5 µM. recombinant CYP2C19, luciferin-H EGE luminescence; hits give high values; 0 = fully inhibited enzyme, 1 = untreated enzyme. AID 1025, 2008. 96,000 tested, under 10 active;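 active means activation factor of at least 2 at 5 µM in the primary screen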;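 further: 0 = wells with 2.5 mM tranylcypromine and 1 = vehicle-only wells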
Starred values were filed as active, the others as inactive.

SMILES	CYP2C19 inhib	CYP2C9 activ	PLAP act	CYP2C9 inh	CYP2C19 act
CCOC(=O)c1nnn(-c2nonc2N)c1CSc1ccccc1	15.9	0.5	0.8	49.2	0.8
CCCSc1nc(N)cc(=O)[nH]1	6.5	1	1.1	-2.8	0.9
O=C1C=C(c2ccccc2)OC2(CCCC2)O1	63.0*	1.1	1	-11.9	0.4
CCN1CCN(c2nc(C)c3c(n2)CCCC3=O)CC1	-17.6	0.9	0.8	11.8	1.2
O=C(Cn1cc(C(=O)c2ccco2)c2ccccc21)NC1CCCC1	40.5	0.6	1	41.8	0.6
Cc1ccc(CNC(=O)c2cc3c(=O)n4ccccc4nc3n(Cc3ccco3)c2=N)cc1	9.6	0.4	1.2	55.5*	0.9
CCOC(=O)C(NCCCO)c1ccccc1 (stereo unspecified)	5.6	1	1.1	4.6	0.9
COc1ccc2c(c1)nc(SCC(=O)c1cccs1)n2C	50.6*	0.8	0.9	24.2	0.5
CCOC(=O)CSc1nnc(-c2c[nH]c3ccccc23)n1CC	76.5*	0.9	0.9	9.3	0.2
Cc1cc(C)cc(NC(=O)c2snc3c(=O)[nH]cnc23)c1	11.1	1	1	2.2	0.9
COCCn1c(Cc2ccccc2)nnc1SCC(=O)N(C)C	-11.1	1.1	0.8	-6.6	1.1
COc1ccc(S(=O)(=O)N2CCN(C(=O)COc3ccc4c(C)cc(=O)oc4c3)CC2)cc1	19.0	0.9	1.3	9.5	0.8
CCc1nnc(SCC(=O)Nc2ccc(C(C)=O)cc2)nc1CC	74.1*	0.6	1.4	40.0	0.3
Cc1cc(C)c(S(=O)(=O)c2ccccc2)c(OC(=O)c2ccc(Cl)cc2Cl)n1	-7.7	1.1	0.9	-5.5	1.1
COc1ccc(C)cc1NC(=O)c1nnn(CCc2ccccc2)c1N	8.1	1.2	0.8	-23.1	0.9
COc1cc(Br)cc2cc(C(=O)N3CCCCC3C)c(=O)oc12 (stereo unspecified)	7.5	0.9	0.9	8.3	0.9
Cc1cccc(OC(=O)CN2C(=O)C3C4CCC(C4)C3C2=O)c1C (stereo unspecified)	30.5	0.9	0.9	6.1	0.7
CC(C)N(Cc1nc(-c2ccccc2)no1)C(=O)COc1ccccc1	88.9*	0.4	1.5	64.2*	0.1
Cc1ccc(N(C(=O)Cc2c[nH]c3ccccc23)C(C(=O)NC2CCCCC2)c2ccco2)cc1 (stereo unspecified)	84.2*	0.1	1.3	94.0*	0.2
Clc1ccc(SCCCCn2cncn2)cc1	97.7*	0.2	0.9	75.5*	0
COc1ccc(C(=O)N2CCSC2=S)cc1OC	3.4	2.1*	1	-111.5	1
CCOC(=O)CSc1nc(N2CCOCC2)c2c(c1C#N)CC(C)(C)N(C)C2	21.5	0.3	1.2	72.7*	0.8
CC(CCc1ccccc1)NC(=O)C1CCN(S(=O)(=O)c2cnc[nH]2)CC1 (stereo unspecified)	74.7*	0.1	1.5	93.1*	0.3
CCOc1ccc(NC(=O)c2cccc(-n3cnnn3)c2)cc1	0.9	1	0.9	4.8	1
O=C(CN1CCN(C(=O)N2CCCCC2)CC1)Nc1ccc(F)cc1	1.3	0.9	1.2	8.8	1
SMILES	CYP2C19 inhib	CYP2C9 activ	PLAP act	CYP2C9 inh	CYP2C19 act
O=C(NCc1cccnc1)C1CC(c2ccc(F)cc2)=NO1 (stereo unspecified)	9.8	0.8	1.1	17.2	0.9
Cc1cc(C)n(-c2nc(C)nc3sc4c(c23)CCC(C)C4)n1 (stereo unspecified)	17.7	1	1	-0.2	0.8
COCCCNC(=O)CSc1nc2ccccc2c(=O)n1CCCC(=O)NCC1CCCO1 (stereo unspecified)	19.5	0.5	1.2	45.7	0.8
O=C(CSc1nnnn1C1CCCCC1)N1CCCC1	-1.2	1.1	1.1	-8.1	1
CCCN1/C(=C(/C#N)C2=NS(=O)(=O)c3ccccc32)N(C)c2ccccc21	14.6	1	1.1	-0.3	0.9
COc1ccc(NC(=O)c2cc(OC)c(OC)c(OC)c2)cn1	56.0*	0.6	1.1	41.6	0.4
COc1ccc(S(=O)(=O)N2CCN(C(=O)c3c(C)nn(-c4ccccc4)c3Cl)CC2)cc1	88.3*	0.1	1.8	90.5*	0.1
Cc1occc1-c1nc(-c2ccncc2)no1	97.6*	0.3	1	68.1*	0
CCn1c(-c2ccsc2)nc2c1c(=O)[nH]c(=O)n2Cc1ccccc1	51.5*	0.8	0.9	21.7	0.5
Cc1ccc(CO/N=C\Cc2snc(Sc3ncc(C(F)(F)F)cc3Cl)c2C#N)cc1	51.7*	1.2	0.8	-18.8	0.5
O=C(NC1CCCC1)C(c1ccncc1)N(CC1CCCO1)C(=O)Cn1nnc(-c2cccs2)n1 (stereo unspecified)	77.8*	0	1.4	95.4*	0.2
CCOC(=O)N1CCN(Cc2nc3c(c(=O)n(C)c(=O)n3C)n2CCC(C)C)CC1	4.1	0.7	1.5	31.0	1
COc1cc(C)ccc1S(=O)(=O)N1CCN(C23CC4CC(CC(C4)C2)C3)CC1	-4.7	1.3	1.8	-25.2	1
COc1ccc(-n2nc(C(=O)O)c3ccccc3c2=O)cc1	-9.7	1.2	0.9	-22.7	1.1
CCOc1cc(CNn2nnnc2N)cc(Cl)c1OCC(=O)NC(C)(C)C	91.4*	0.7	1.1	29.1	0.1
O=C(O)c1cccc(S(=O)(=O)N2CCOCC2)c1	-16.2	1	0.8	-4.7	1.2
CCCCSc1nnc(-c2cc(Br)ccc2N)c(=O)[nH]1	7.3	0.5	0.9	47.5	0.9
CN(C)NC1CCS(=O)(=O)C1 (stereo unspecified)	-3.6	1.1	1.1	-5.7	1
CCOC(=O)NCCc1ccc(OC)cc1	82.8*	0.4	0.9	63.6*	0.2
CCOc1ccc(OCC)c(NC(=O)C2C3C=CC(O3)C2C(=O)NCc2ccco2)c1 (stereo unspecified)	50.9*	0.6	1.3	36.8	0.5
Cc1[nH]c2ccc(-c3nnc(SCC(=O)c4ccccc4F)o3)cc2c1C	57.2*	0.2	1.2	77.7*	0.4
CCS(=O)(=O)NCc1ccc2c(c1)cc(C)n2C	54.2*	0.4	1.2	59.9*	0.5
COc1ccc(Cl)cc1-n1c(C)cc(C=O)c1C	87.3*	0.4	0.9	60.1*	0.1
COc1ccc(/C=N/NS(=O)(=O)c2ccccc2)cc1OS(=O)(=O)c1ccc(C)cc1	52.0*	0.1	1.4	92.7*	0.5
COCCn1c(=N)c(C(=O)NCc2ccco2)cc2c(=O)n3ccccc3nc21	-13.4	1	1.4	-2.3	1.1
O=C(CCCn1c(=O)[nH]c2ccsc2c1=O)N1CCCCC1	20.3	1	1.1	2.0	0.8
